# Measured values: PubChem BioAssay AID651692 (Broad Institute, 2012)
# Potency and affinity values are given separately. Values without a mark were called inactive.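 How the source made its calls: active means fitted half-maximal concentration for loss of cell signal no higher than twice the top valid tested concentration; inconclusive means flat curve at 30 to 70% inhibition, or poor fit; inactive means flat within 30%, signal rise, or potency above limit.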
# Assay: MDA-MB-231 cell growth inhibition, dose response, cytotoxicity control for RAD54 inhibitor project, CellTiter-Glo luminescence, cherry-pick (AID 651692);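 further: 0% = median of sample compound wells and -100% = staurosporine control wells; more negative values mean stronger loss of viable cell signal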
# Conditions: MDA-MB-231 viability, 24 h; series mostly up to 26 µM; activity change, negative = growth inhibition: at the top concentration
row,SMILES,"activity change, negative = growth inhibition"
1,CCN(CC)CCOc1c(Br)ccc2c1sc1nc3n(c(=O)c12)CCC3,6.81%
2,OCCN1CCN(c2nc(-c3ccccc3O)nc3ccccc23)CC1,1.16%
3,CCN1CCN(c2cc(C)c3cc(NC(=S)NCCN(C)C)ccc3n2)CC1,1.08%
4,Cn1c2ccccc2c(=O)c2cc(NCCCN3CCOCC3)ccc21,7.21%
5,CCc1nc(Nc2ccncc2)c2oc3ccccc3c2n1,4.8%
6,Cc1cccn2c(=O)c3cc(C(=O)NCC4CCCO4)c(=N)n(C4CCCCC4)c3nc12 (stereo not given),9.09%
7,CCN(CC)CCNc1ccc(CO)c2oc3ccccc3c(=O)c12,-0.916%
8,Cc1cccn2c(=O)c3cc(C(=O)NCCN4CCOCC4)c(=N)n(CCN4CCOCC4)c3nc12,-3.17%
9,O=C(Nc1cccc(Cl)c1)c1cc(S(=O)(=O)N2CCOCC2)cs1,10%
10,CN(C)c1cc(NC(=O)CNC(C)(C)C)c2ccccc2n1,-2.81%
11,CN1CCN(c2ccc(Nc3ccnc4cc(Cl)ccc34)cc2)CC1,-10.8%
12,CCN(CC)CCNc1cccc2sc3ccccc3c(=O)c12,-14.9%
13,Cc1ccc2nc3c(c(N)c2c1)CCN3C,4.96%
14,CCN(CC)CCN(C(=O)c1ccc2ncsc2c1)c1nc2cc3c(cc2s1)OCO3,-2.56%
15,Cc1ccnc(Nc2nc(-c3sc(C)nc3C)cs2)c1,0.852%
16,CC(N)c1csc(Nc2nncc3ccccc23)n1 (stereo not given),-7.02%
17,CN1CCN(CCCNC(=O)c2cc3c(-c4ccc(Cl)cc4)nn(C)c3s2)CC1,-4.78%
18,CCCN1CCN(C(=S)Nc2ccc3nc(N4CCN(CC)CC4)cc(C)c3c2)CC1,-3.6%
19,CC(=O)Nc1sc2c(c1-c1nc3ccccc3s1)CN(C(C)C)CC2,-13.2% [at 8 µM]
20,Cc1ccc2oc(=O)c3cc(C(=O)NCCCN4CCN(C)CC4)sc3c2c1,6.21%
